Source: PubChem BioAssay
Sampled rows, rich in hits. Any-hit rate of the full collection: about 8.7%.
Vaccinia mCherry: qHTS for Stage-Specific Inhibitors of Vaccinia Orthopoxvirus: mCherry Reporter Primary qHTS; Vaccinia virus mCherry reporter infection, fluorescence; Potency, µM (top dose mostly 36.5 µM), inactives show at the top dose activity change, negative = inhibition, most hits filed as inhibitors; 310,000 compounds, 0.63% hits; AID 720579, 2013; calls by dose curve; tested in A549 cells; also: nearly all actives have a fitted effect of over 35% in size
VACV Venus inh: qHTS for Stage-Specific Inhibitors of Vaccinia Orthopoxvirus: Venus Reporter Primary qHTS. Potency, µM (titrated, usually from 36.5 µM), without a hit: top-dose activity change, negative = inhibition, most hits filed as inhibitors. Vaccinia virus Venus reporter expression, fluorescence. 330,000 compounds, 0.46% hits; calls by dose curve; tested in A549 cells; also: nearly all actives have a fitted effect of over 30% in size
Pf growth 48h: Primary qHTS for delayed death inhibitors of the malarial parasite plastid, 48 hour incubation | P. falciparum luciferase growth in erythrocytes, 48 h | Potency, µM (series often up to 28.7 µM), for the others: top-dose activity change, negative = inhibition, most hits filed as inhibitors | 310,000 compounds, 5.9% hits | AID 504832, 2011
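Luciferase-expressing P. falciparum in infected erythrocytes (2% hematocrit, 0.1% parasitemia final) in RPMI 1640/0.5% Albumax were exposed to compound for 48 hours at 37 C, 5% CO2; growth read as luminescence.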
Pf growth 96h: Primary qHTS for delayed death inhibitors of the malarial parasite plastid, 96 hour incubation; P. falciparum luciferase reporter growth, 96 h; AID 504834, 2011; 320,000 compounds, 6.9% hits; Potency, µM (doses to about 28.7 µM), inactives show at the highest dose activity change, negative = inhibition, actives largely listed as inhibitors
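Two parasite generations (96 h, 37 C, 5% CO2) of compound exposure in infected erythrocytes (0.05% parasitemia, 2% hematocrit). Luciferase-reporter P. falciparum; decreased luminescence indicates inhibited growth, aimed at apicoplast-acting delayed death.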
AMA1-RON2 inh: qHTS for Inhibitors of AMA1-RON; Towards Development of Antimalarial Drug Lead: Primary Screen | Plasmodium falciparum AMA1 (3D7) - RON2 peptide interaction | AlphaScreen AMA1-biotinylated RON2 peptide binding | Potency, µM (titrated, usually from 58.2 µM), for the others: top-dose activity change, negative = inhibition, usual class: inhibitors | 360,000 compounds, 0.2% hits | AID 720542, 2013;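 also: 0% = vehicle wells and -100% = peptide control; nearly all actives have a fitted effect of over 45% in size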
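AMA1 (3D7) with his tag at 25 nM final met compounds first, then biotinylated RON2 peptide at 25 nM; detection used donor plus acceptor beads, 10 µg/mL apiece, read by AlphaScreen after 30 min at room temperature.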
An asterisk follows results filed as active; i = inactive; u = inconclusive; x = no result shown; [ ] = remark or other dose. Unless noted, calls follow the shape of the dose curve; as a rule, active = well fitted curve in the direction sought with a large enough effect; inconclusive = small, poorly fitted or top-dose-only effect, or another doubt; inactive = no such curve, though single readings can be large; an effect the other way counts as inactive or inconclusive. Unless noted, % is scaled to controls: 0 for no effect and ±100 for the full control effect; potency is read from the fitted curve at half-maximal effect.

SMILES	Vaccinia mCherry	VACV Venus inh	Pf growth 48h	Pf growth 96h	AMA1-RON2 inh
CC(/C=N/N1CCN(Cc2ccccc2)CC1)=C\c1ccccc1	-19.4%	-2.3%	27.7%	u	12.6µM*
CCn1c2ccccc2c2cc(NC(=O)COC(=O)Cc3cn4ccsc4n3)ccc21	x	10µM*	16.1%	u	-25.9%
Cc1cccc(-c2oc3ccccc3c2-c2ccc3c(c2)OCO3)c1	i	-1.4%	u	9.28µM*	2.9%
COCC(=O)Nc1cc(C(=O)NC2CCc3ccccc32)c2c(c1)nc(-c1ccncc1)n2C (stereo not drawn)	1.7%	16.0%	x	x	x
C#CCOCCOCCOCCNc1nc(N2CCN(C(=O)CCCCCCCCCCNC(=O)Cn3cc(CCCCCN)nn3)CC2)nc(N2CCN(C(=O)CCCCCCCCCCNC(=O)[C@@H]([C@H](C)O)n3cc(C)nn3)CC2)n1	u	10µM*	0.329µM*	0.522µM*	-13.4%
O=C(c1c[nH]c(=O)n(-c2ccccc2)c1=O)N1CCc2ccccc21	x	x	2.6%	u	-9.8%
COc1cccc(N(C(=O)Cn2nnc(-c3cccs3)n2)C(C(=O)NC2CCCCC2)c2ccncc2)c1 (stereo not drawn)	-10.2%	-1.8%	-13.6%	u	10.7%
CN(C)C(=O)c1ccc(-n2cccn2)nc1	-10.0%	1.7%	10.4µM*	2.0%	6.8%
CC(Nc1nc(N2CCNCC2)nc2ccccc12)c1ccccc1 (stereo not drawn)	-22.9%	u	2.94µM*	0.0%	-9.5%
C=CCn1c(SCC(=O)N(C(C)CC)C2CCS(=O)(=O)C2)nc2ccccc2c1=O (stereo not drawn)	-14.2%	-12.7%	u	5.86µM*	-8.5%
Cc1cc(C(=O)Nc2nc(-c3ccccn3)cs2)ccc1[N+](=O)[O-]	u	-28.4%	9.28µM*	u	3.1%
CCOc1ccc(NC(=O)C2CCC(CNc3c(N4CCC(C)CC4)c(=O)c3=O)CC2)cc1 (stereo not drawn)	42.6%	-2.0%	4.15µM*	2.33µM*	13.4%
CC(=O)Oc1ccccc1/C=C/c1nc2ccccc2c(=O)o1	i	-8.5%	1.47µM*	34.5%	4.9%
CCOc1ccc(-n2c(C)cc(/C=N/Nc3nc(C)cc(=O)[nH]3)c2C)cc1	-10.2%	-5.6%	1.65µM*	u	53.1%
COC(=O)c1c(OCc2cccnc2)cc(=O)n2c1CCN(C(=O)c1c3c(nn1C)CCCC3)CC2	-14.7%	-13.7%	x	x	x
Cc1cccc(NC(=O)CSc2nnc3scc(-c4ccccc4)n23)c1	-5.0%	-9.0%	x	x	x
Oc1cccnc1Sc1cccc(C(F)(F)F)c1	-5.0%	-14.8%	x	x	9.4%
COc1ccc(N2CCN(C(=O)CSc3nnc(-c4ccc5[nH]c(C)c(C)c5c4)o3)CC2)cc1	-23.2%	-21.9%	u	3.29µM*	-2.3%
CCOC(=O)N1CCN(C(=O)CSc2nnc(-c3cc(OC)cc(OC)c3)o2)CC1	x	u	-3.8%	u	12.3%
CC(C)CCNC(=O)C(c1ccncc1)N(CC1CCCO1)C(=O)Cn1nnc(-c2ccc(F)cc2)n1 (stereo not drawn)	i	-14.8%	u	-9.6%	-13.1%
Cc1cc(SCC(=O)Nc2ccc(O)cc2)n2nc(C)c(-c3ccccc3)c2n1	i	-16.0%	-3.8%	2.0%	5.9%
COC(=O)c1ccccc1NC(=O)COc1ccccc1C(=O)Nc1ccccc1	-4.7%	-3.7%	x	x	x
O=C(Nc1cc(S(=O)(=O)Nc2ccc(Cl)cc2)ccc1N1CCCCC1)c1ccc(F)cc1	-9.6%	u	u	u	-18.6%
CC1CCN(CC(O)Cn2c3ccccc3c3ccccc32)CC1 (stereo not drawn)	-6.4%	-22.2%	u	u	-5.1%
Cc1cccc(OCC(=O)NC(C)C(=O)N/N=C/c2c(OCc3ccccc3)ccc3ccccc23)c1 (stereo not drawn)	x	x	6.57µM*	x	23.5%
Cc1cc(/C=C2\SC(=S)NC2=O)c(C)n1-c1ccc(O)cc1	u	-2.4%	9.28µM*	410.4%	46.1%
Cc1cc(C)c2nc(/N=C(\N)NC(=O)Nc3ccccc3)nc(C)c2c1	u	-28.4%	1.85µM*	13.1µM*	-6.4%
Cn1ccc2c(N3CCCCCC3)cc3c(c21)C1CCC3O1 (stereo not drawn)	61.3%	21.6%	x	x	31.6µM*
